# Screens (PubChem)
# Sampled rows, rich in hits. Any-hit rate of the full collection: about 9.2%.
# NPC1 promoter act = activates the NPC1 promoter | Huh7 NPC1 promoter luciferase reporter, 24 h | actives 2.4% (n = 320,000) | Potency, µM (doses to about 9.22 µM), for inactives: at the highest dose activation, usual class: activators; note: % of control where 0% means no effect; nearly all actives have a fitted effect of over 60% in size
#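 Stable NPC1-promoter luciferase Huh7 line; cpd (DMSO) 24 h, 37 °C, 5% CO2; Amplite luciferase reagent 10 min RT; luminescence readout. qHTS format.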
# Rab9 promoter act = activators of Rab9 promoter | Huh7 Rab9 promoter-luciferase reporter, luminescence, 24 h | Potency, µM (titrated, usually from 9.22 µM), for inactives: top-dose activation, negative = inhibition, hits mostly activators | actives 2.8% (n = 320,000); note: % of control where 0% means no effect; nearly all actives have a fitted effect of over 60% in size
#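 Luciferase signal after 10 min detection reagent at ambient indicates Rab9 promoter upregulation; stably transfected Huh7 cells were treated 24 h with compound in DMSO at 37 °C, 5% CO2.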
# FLuc modulator = counter-screen for miR-21 project: firefly luciferase inhibitors or activators | P08659 | purified FLuc, Km substrates, luminescence inhibition | Potency, µM (top dose mostly 57.5 µM), for inactives: top-dose activity change, negative = inhibition, actives largely listed as inhibitors | actives 6.9% (n = 360,000);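 note: plate controls were vehicle for no effect and reference inhibitor for full effect; nearly all actives have a fitted effect of over 55% in size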
# Target sequence (P08659 whole entry, looked up): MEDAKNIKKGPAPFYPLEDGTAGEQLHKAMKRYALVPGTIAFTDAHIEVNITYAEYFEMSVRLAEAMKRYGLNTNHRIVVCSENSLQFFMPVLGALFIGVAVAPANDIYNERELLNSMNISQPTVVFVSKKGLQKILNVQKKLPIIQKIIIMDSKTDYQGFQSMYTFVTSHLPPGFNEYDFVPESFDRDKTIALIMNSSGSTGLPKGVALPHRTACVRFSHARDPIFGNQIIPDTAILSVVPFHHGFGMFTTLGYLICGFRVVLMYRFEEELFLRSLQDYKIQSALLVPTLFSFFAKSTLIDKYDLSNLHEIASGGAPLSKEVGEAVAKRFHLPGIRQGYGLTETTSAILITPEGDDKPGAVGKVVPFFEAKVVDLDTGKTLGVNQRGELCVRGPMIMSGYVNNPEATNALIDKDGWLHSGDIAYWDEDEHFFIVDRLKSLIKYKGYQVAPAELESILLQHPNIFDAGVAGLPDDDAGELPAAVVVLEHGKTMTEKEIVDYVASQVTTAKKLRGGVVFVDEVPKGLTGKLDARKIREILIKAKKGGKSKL
#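 Purified P. pyralis luciferase, 10 nM final, with Km-level 10 uM D-luciferin and 10 uM ATP in 50 mM Tris acetate pH 7.5, 10 mM Mg acetate, 0.01% Tween-20, 0.05% BSA; 6-point qHTS titration about 60 µM downward; luminescence read.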
# ELG1 genotoxic = induces genotoxicity in HEK293T cells with luciferase-tagged ELG1; HEK293T ELG1-luciferase reporter, luminescence, 16 h; Potency, µM (series often up to 46 µM), inactives show top-dose activity change, positive = activation, hits mostly activators; actives 1.3% (n = 330,000); AID 504466; note: % of control where 0% means no effect; nearly all actives have a fitted effect of over 60% in size
#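 After overnight (16 hr) compound treatment at 37 °C, ELG1-luciferase HEK293T cells were lysed with ONE-Glo; luminescence quantified 30 min later at room temperature.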
# SMN2 splice up = enhancers of SMN2 splice variant expression | HEK293 SMN2-luciferase splicing reporter, luminescence, 30-36 h | Potency, µM (top dose mostly 46.1 µM), for the others: at the highest dose activity change, positive = activation, actives largely listed as activators | actives 2.8% (n = 210,000) | AID 1458; note: % of control where 0% means no effect; nearly all actives have a fitted effect of over 55% in size
#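 qHTS luciferase splicing reporter: luminescence rises when SMN2 exon 7 is included in transfected HEK293 cells. Compound exposure lasted 30-36 h at 37C, with 4.5 mM final sodium butyrate as control, followed by a ONE-Glo read.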
# ELG1 DNA repair = ELG1-dependent DNA repair inhibition. HEK293T ELG1-luciferase reporter, luminescence, 16 h; DNA damage induced by 5-fluorouridine. Potency, µM (series often up to 46.1 µM), for inactives: top-dose activity change, negative = inhibition, actives largely listed as inhibitors. actives 2.3% (n = 330,000); note: % is set by controls: 0 for no effect and ±100 for the full control effect; nearly all actives have a fitted effect of over 55% in size
#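 Cells (2,000 per well) received 5-fluorouridine plus test compound or DMSO and were incubated 16 hr at 37 °C, 5% CO2. Luciferase activity was read by luminescence 30 min after ONE-Glo addition; signal suppression marked inhibition of damage-induced ELG1 function.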
# * marks the source's active call; other numbers are inactive results; ? = inconclusive; / = no result given; [ ] = another dose, or the depositor's remark. Calls come from the whole dose curve; as a rule, active = well fitted curve in the direction sought with a large enough effect; inconclusive = small, poorly fitted or top-dose-only effect, or another doubt; inactive = no such curve, though single readings can be large; an effect the other way counts as inactive or inconclusive. Potency is the fitted concentration of half-maximal effect.
SMILES,NPC1 promoter act,Rab9 promoter act,FLuc modulator,ELG1 genotoxic,SMN2 splice up,ELG1 DNA repair
Cc1cc2nc(N3C(=O)CNC3=S)sc2cc1C,0.447µM*,0.447µM*,0.536µM*,18.3µM*,3.98µM*,?
COCC(C)n1c(C)cc(C(=O)COC(=O)c2ccc3ncsc3c2)c1C (centres undefined),0.5%,15.5%,16.9µM*,?,-17.4%,16.2%
O=C(Nc1cccc([N+](=O)[O-])c1)c1ccc2nsnc2c1,-1.3%,-1.0%,-27.4%,-0.7%,/,2.0%
CCOC(=O)c1ccc(COc2ccc(C(C)C)cc2)o1,0.631µM*,0.501µM*,15.1µM*,?,/,?
C=CCn1c(-c2cc3c(s2)CCC(CC)C3)n[nH]c1=S (centres undefined),10.5%,28.3%,30.1µM*,0.0%,26.0%,?
COc1ccc2nc(Nc3ccc4c(c3)OCO4)sc2c1,?,4.47µM*,?,5.8µM*,?,?
COc1ccc(C(=O)Nc2ccc(-c3n[nH]c(=S)o3)cc2)cc1OC,-3.2%,4.2%,?,2.8%,/,7.0%
CC(=O)Nc1ccc(NC2=CC(=O)c3ccccc3C2=O)cc1,?,2µM*,?,?,/,?
Cc1ccccc1OCC(O)CN1C(=O)c2ccccc2C1=O (centres undefined),2.6%,4.2%,13.5µM*,9.0%,/,18.5%
Cc1ccc(-n2ncc3c(NC4CCCCC4)ncnc32)cc1C,/,/,0.601µM*,/,/,/
Nc1ccc(-c2nc3ccc(N)cc3s2)cc1,?,?,0.269µM*,?,/,?
O=C(NC(=S)Nc1ccccn1)c1ccc(-c2ccccc2)cc1,0.112µM*,0.282µM*,1.51µM*,?,/,?
COc1ccc(OC)c(/C=C/C(=O)Nc2cccc(S(=O)(=O)NC3=NCCCCC3)c2)c1,-2.1%,-1.8%,?,-1.2%,/,?
COc1ccc(-c2nc3c4cnn(-c5ccccc5F)c4ncn3n2)cc1,/,/,?,/,15.9%,/
O=C(/C=C/c1ccc(OC(F)F)cc1)Nc1cccc(S(=O)(=O)NC2=NCCCCC2)c1,1.8%,9.9%,1.35µM*,-13.8%,/,?
Cc1cccc(C)c1NC(=O)COC(=O)c1cccc2c1C(=O)c1ccccc1C2=O,-2.1%,-1.7%,0.2%,1.7%,13.4%,11.6µM*
COc1ccc2nc(SCC(N)=O)[nH]c2c1,0.5%,-3.9%,-6.3%,0.5%,18.3%,18.8%
O=C(CCCC(=O)OCC(=O)c1ccc(Cl)cc1Cl)Nc1cc(C(F)(F)F)ccc1Cl,0.9%,-2.8%,3.79µM*,0.1%,-1.9%,23.6%
COc1cc(N2Cc3ccccc3C2)ccc1C=O,?,?,21.3µM*,3.98µM*,/,?
O=C(Nc1nc(=S)ss1)c1ccc(Cl)cc1Cl,?,?,15.1µM*,1.3%,?,?
Cn1cc(C(=O)c2ccc(Cl)cc2Cl)cc1C(=O)N/N=C(\N)COc1ccc(Cl)cc1Cl,-5.8%,-5.9%,2.8%,-26.3%,-9.5%,23.1µM*
C/C(=N\Nc1nccnc1Cl)c1ccc(Br)cc1,?,16.6%,?,6.7%,/,28.4%
O=C(Cn1cnc2ccccc2c1=O)Nc1ccc2c(c1)OCO2,23.9%,?,19µM*,?,?,?
CCc1cccc(CC)c1NC(=O)CCS(=O)(=O)c1ccc(Br)cc1,/,/,-8.0%,/,/,/
COC(=O)c1ccc(COc2cc(C)ccc2C)o1,28.7%,12.9%,10.7µM*,?,/,0.0%
SMILES,NPC1 promoter act,Rab9 promoter act,FLuc modulator,ELG1 genotoxic,SMN2 splice up,ELG1 DNA repair
CC[n+]1c(/C=C/C=C2/N(C)c3ccccc3C2(C)C)sc2ccccc21,-30.7%[46.1 µM],-43.8%[46.1 µM],/,/,/,/
O=C(NNC(=S)Nc1ccccc1)c1ccc2ncccc2c1,7.0%,?,?,5.3%,14.1%,27.7%
Cc1noc(NS(=O)(=O)c2ccc(NC(=O)c3ccc(F)cc3)cc2)c1C,/,/,/,5.6%,/,3.4%
CC1=[N+](C)N(c2ccccc2)C(=O)C1N=C/C=C/c1ccccc1 (centres undefined),-0.2%,1.0%,15.1µM*,-0.3%,/,7.2%
O=C(NC1CCSc2ccccc21)c1ccccc1Br (centres undefined),?,29.2%,16.9µM*,-3.6%,/,?
CC(=O)c1c(C)[nH]c(C(=O)OCC(=O)Nc2ccc3c(c2)OCCO3)c1C,/,/,/,-3.1%,/,14.6µM*
COC(=O)c1nnn(CC(=O)Nc2ccc(Br)c(C)c2)c1N,/,/,-2.8%,/,-1.2%,/
CC(C)(C)c1nc(SCC(=O)N2CC(=O)Nc3ccccc32)c2ccccc2n1,0.0%,1.7%,-0.9%,9.7%,/,0.0%
C=CC(=O)Nc1ccc(Nc2nc(NC3CCC(N(C)C)CC3)nc3c2ncn3C(C)C)cc1 (centres undefined),/,/,/,0.9%,/,2.31µM*
COc1ccc(C(=O)N/N=C/c2ccc(OC(=O)c3ccccc3)cc2)cc1,0.7%,5.7%,-0.3%,?,-9.8%[1.84 µM],?
CCc1cccc(C)c1Nc1nc2ccccc2n2cnnc12,2.8%,-0.1%,-0.5%,3.0%,/,?
Cn1cc(C(=O)c2ccc(Cl)cc2Cl)cc1C(=O)N/N=C(\N)COc1ccc(F)cc1,-4.6%,-1.4%,3.1%,-13.9%,4.1%,-18.8%
Cc1c(C(=O)Nc2ccc(S(=O)(=O)Nc3ncccn3)cc2)oc2ccc(Cl)cc12,-2.9%,-6.8%,-16.3%,7.4%,/,0.2%
CCOc1ccc(NC(=O)c2cccnc2Cl)c([N+](=O)[O-])c1,1.0%,2.1%,0.3%,3.0%,1.0%,7.0%
